Hits are enriched below; roughly 5.9% of the tested compounds scored in any of these assays.
KB-3-1 cytotox = qHTS assay for MDR1-selective chemotherapeutics: Primary screen using the parental adenocarcinoma cell KB-3-1 | AID 1347075, 2019 | KB-3-1 viability, CellTiter-Glo ATP luminescence, 72 h | actives 1.4% (n = 400,000) | Potency, µM (series often up to 46.1 µM), hits mostly cytotoxic; also: % is scaled to controls: 0 for no effect and ±100 for the full control effect; nearly all actives have a fitted effect of over 60% in size
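Here the drug-naive KB-3-1 line serves as comparator for MDR sub-line selectivity; cells received compound titrations, 72 h at 37 °C, then CellTiter-Glo readout.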
TGFb inhibitor = qHTS for Inhibitors of TGF-b | AID 588855, 2011 | Potency, µM (doses to about 46.1 µM), for inactives: at the top dose activity, negative = inhibition, most hits filed as inhibitors | actives 1.2% (n = 410,000) | HepG2 CAGA-GFP TGF-b/SMAD3 reporter, GFP fluorescence, 18 h; TGF-beta stimulated, 500 pg/mL final; also: % is scaled to controls: 0 for no effect and ±100 for the full control effect; nearly all actives have a fitted effect of over 65% in size
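Per well, imaged GFP fluorescence of HEPG2 CAGA-GFP cells gives the signal; cells get compound, then TGF-beta (500 pg/mL final), 18 h at 37 degrees C; %Activity versus -TGF-beta and +DMSO controls.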
KB-V1 cytotox = qHTS assay for MDR1-selective chemotherapeutics: Primary screen using the drug-selected MDR subline cells KB-V1 | KB-V1 MDR cells viability, CellTiter-Glo, 72 h | AID 1347076, 2019 | actives 3.4% (n = 400,000) | Potency, µM (series often up to 46.1 µM), usual class: cytotoxic; also: % is scaled to controls: 0 for no effect and ±100 for the full control effect; nearly all actives have a fitted effect of over 60% in size
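KB-V1 MDR subline cells in DMEM (phenol-red free, 10% FBS) exposed to compounds in qHTS concentration series for 72 h at 37 degrees C. Viability read by CellTiter-Glo luminescence; concentration-effect curves fitted after normalization and correction.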
ATXN2 expr inh = Primary qHTS for Inhibitors of ATXN expression. HEK-293 ATXN2-luciferase reporter, luminescence, 24 h. Potency, µM (titrated, usually from 57 µM), for the others: top-dose activity change, negative = inhibition, actives largely listed as inhibitors. actives 0.72% (n = 360,000). AID 1745845, 2022; also: % is scaled to controls: 0 for no effect and ±100 for the full control effect; nearly all actives have a fitted effect of over 55% in size
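ATXN2-luciferase reporter cells (luciferase flanked by upstream and downstream ATXN2 gene portions) were treated 24 h at 37 °C with compounds at up to 57 uM. SteadyGlo luminescence gave expression; GF-AFC fluorescence gave viability.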
ATXN viability = Viability Counterscreen for Primary qHTS for Inhibitors of ATXN expression; S2 cells (HEK-293 line with an ATXN2-luciferase reporter) viability, CellTiter-Fluor protease fluorescence, 24 h; Potency, µM (doses to about 56.7 µM), hits mostly cytotoxic; actives 0.49% (n = 400,000); also: nearly all actives have a fitted effect of over 40% in size
HepG2 viability = qHTS for Inhibitors of TGF-b: Cytotox Counterscreen | HepG2 CAGA-GFP viability, ATP luminescence, 18 h | Potency, µM (series often up to 46.1 µM), for the others: at the top dose activity change, negative = cytotoxicity, most hits filed as cytotoxic | actives 0.76% (n = 410,000)
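HepG2 CAGA-GFP cells (1000/well, DMEM with 1% FBS) received compound, then TGF-beta at 500 pg/mL final, and were incubated 18 hours at 37 degrees C. Viability was read by CellTiter-Glo luminescence. Media-only wells were set as complete cell-killing and DMSO as no toxicity.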
Active calls of the source: *; i = inactive; ? = inconclusive; · = no result shown. Calls follow the shape of the dose curve; as a rule, active = well fitted curve in the direction sought with a large enough effect; inconclusive = small, poorly fitted or top-dose-only effect, or another doubt; inactive = no such curve, though single readings can be large; an effect the other way counts as inactive or inconclusive. Potency is read from the fitted curve at half-maximal effect.

SMILES	KB-3-1 cytotox	TGFb inhibitor	KB-V1 cytotox	ATXN2 expr inh	ATXN viability	HepG2 viability
O=S1(=O)N=C(Oc2cccc(C(F)(F)F)c2)c2ccccc21	?	·	i	·	·	·
CCCn1nnnc1SCC(=O)NCc1ccc(OC)cc1	i	-2%	i	0%	i	0%
CC1(C)NC(=O)N(CCOCCOc2cccc(Oc3ccccc3)c2)C1=O	i	-13%	i	-1%	i	-25%
CC(C)(C)C(=O)Nc1ccccc1C(=O)Nc1cccnc1	i	17%	i	-6%	i	17%
COc1ccccc1CN1CCCC(n2cc(C(=O)N3CCCC3)nn2)C1 (stereo not drawn)	·	·	·	·	i	·
C/C(=N\Nc1nc2ccccc2nc1C)c1ccccc1O	i	-24%	i	-21%	?	-17%
COc1ccccc1N1CCN(c2nc3ccc(C(=O)c4ccccc4)cc3n3c(C)nnc23)CC1	i	1%	i	·	·	2%
O=C(Nc1c(Cl)cncc1Cl)c1ccc(OC(F)F)c(OCC2CC2)c1	·	·	·	-4%	·	·
CC(C)(C)NC(=O)NCC1CCCC1NC(=O)NC(C)(C)C (stereo not drawn)	i	-3%	26µM*	·	i	-17%
COc1ccc(NC(=O)c2ccc(Br)c(S(=O)(=O)N3CCOCC3)c2)cc1	?	1%	21µM*	-10%	i	6%
Cc1ccc(NC(=O)CSc2nc3ccc(NC(=O)CCc4ccccc4)cc3s2)cc1	i	-4%	i	11%	i	1%
Cc1cnc(SCc2ccccn2)nc1C1CCCN(C(=O)c2coc3c2C(=O)CCC3)C1 (stereo not drawn)	·	·	·	·	i	·
CCN1CCN(Cc2ccc(NC(=O)c3ccc(C)c(NC(=O)c4cncc(-c5cccs5)c4)c3)cc2C(F)(F)F)CC1	?	?	?	14µM*	·	10µM*
Cn1c(CN2CCOCC2)nc2cc(NC(=O)c3ccc(F)cc3)ccc21	i	-7%	16µM*	-17%	i	-24%
N#CCCN(Cc1cccnc1)S(=O)(=O)c1ccc(S(=O)(=O)NC2CCCCC2)cc1	i	13%	?	-1%	i	1%
COc1cc(-c2nc3ccc(Cl)cn3c2Nc2ccc3c(c2)OCO3)ccc1O	i	?	i	?	18µM*	-65%
COCc1c(C(=O)NC2CCCCCC2)cnn1-c1nccc(-c2cc(C)sc2C)n1	·	·	·	·	i	·
COc1cc(C(=O)NCc2ccc(C)cc2)ccc1OC(F)F	i	-22%	23µM*	2%	i	-15%
COc1ccc(C(=O)N2CCCC(c3cc(C(=O)Nc4ccccc4)no3)C2)cc1 (stereo not drawn)	i	-7%	i	1%	i	8%
CCOc1cc(CNn2cn[nH]c2=S)cc(Cl)c1OCc1ccccc1F	i	?	16µM*	-13%	i	-50%
Cn1c(NCCN2CCCC2)nc2cc(-c3cccc(C(F)(F)F)c3)sc2c1=O	i	?	i	?	?	-87%
CC1(C)C2CCC1(CS(=O)(=O)Nc1ccc(S(=O)(=O)NC3CCCCC3)cc1)C(=O)C2 (stereo not drawn)	i	?	16µM*	-5%	i	-9%
Cc1cccc(OCCCc2c(C)n[nH]c2C)c1	?	?	18µM*	-14%	i	-5%
O=C(CSc1nc2ncccc2o1)Nc1cccc(C(F)(F)F)c1	i	0%	i	15%	i	-4%
CCCCC(=O)OCC(=O)C1(O)Cc2c(O)c3c(c(O)c2C(OC2CC(NC(=O)C(F)(F)F)C(O)C(C)O2)C1)C(=O)c1c(OC)cccc1C3=O (stereo not drawn)	?	?	i	2.5µM*	3.5µM*	-42%
SMILES	KB-3-1 cytotox	TGFb inhibitor	KB-V1 cytotox	ATXN2 expr inh	ATXN viability	HepG2 viability
COC(=O)C[C@H]1CC[C@@H]2[C@H](COC[C@H](O)CN2S(=O)(=O)c2ccccc2OC)O1	i	·	i	·	·	·
OC(c1ccccc1)C1CN(Cc2ccccc2)CCC1(O)c1ccccc1 (stereo not drawn)	i	-7%	23µM*	-19%	i	-40%
COc1cccc(Nc2sc(C(=O)c3ccc(Cl)cc3)c(N)c2C(=O)NCc2ccc(C)cc2)c1	·	13µM*	·	·	·	-27%
Cc1ccc(-c2noc(CCC(=O)NCCN3CCN(Cc4ccccc4)CC3)n2)cc1	?	22%	16µM*	-24%	i	1.3µM*
O=C(CSc1nnc(-c2cccs2)n1-c1cccc(Cl)c1)c1cccc2c1OCCO2	i	18%	8.2µM*	-3%	i	-8%
O=[N+]([O-])c1cc(/C=N/N2CCN(C3c4ccccc4-c4ccccc43)CC2)ccc1Cl	21µM*	6%	?	-10%	i	7%
NC(N)=Nc1nc(CSCCC(N)=NS(N)(=O)=O)cs1	·	·	·	8%	·	·
CCC(=O)N1CCc2cc(S(=O)(=O)NC(C(=O)NCCc3ccc(OC)c(OC)c3)C(C)C)ccc21 (stereo not drawn)	i	-1%	i	14%	i	-18%
CCCCNc1ncnc2c1cnn2-c1ccc(Cl)cc1	1.6µM*	?	?	14%	?	-4%
Cc1ccc(C(=O)O/N=C/c2c(N3CCOCC3)n(C)c3ccccc23)cc1	?	-16%	?	?	?	-19%
O=C(CN1CCC(C(=O)c2ccc(Cl)cc2)CC1)Nc1ccc2c(c1)OCCO2	?	?	9.2µM*	-14%	i	-1%
CCOC(=O)[C@]12CCC=C1N(Cc1ccccc1)C(=O)[C@H](CC(=O)N1CCOCC1)C2	i	·	i	11%	i	·
Cc1ccc(NC(=O)C2(C)CCN2C(=O)Cc2ccc(C(C)C)cc2)cc1 (stereo not drawn)	?	-21%	?	-10%	i	2%
COc1ccccc1OCC(=O)NCCc1nc2ccccc2[nH]1	i	-7%	i	-4%	i	-29%
COc1ccc(CNC(=O)Nc2nnc([C@@H]3C[C@H](O)[C@@H](CO)O3)s2)cc1	i	0%	i	14%	i	-24%
CCCn1c(SCC(=O)c2cc(C)n(-c3ccc4c(c3)OCO4)c2C)n[nH]c1=O	12µM*	-20%	2.9µM*	7%	i	-5%
COc1cc(=O)n2c(c1C(=O)NC(C)c1ccco1)CCN(CC=C(C)C)CC2 (stereo not drawn)	·	·	·	·	i	·
